# Bioassay records: PubChem, several laboratories
# TNF death inh: blocks TNF-alpha induced death of Jurkat FADD-/- cells | Jurkat FADD-/- TNF necroptosis rescue, ATP luminescence, 24 h; 0 = TNF only, 100 = no-TNF cells | 0.068% of 220,000 active | activation (protection from cell death), % at 10 µM | AID 463075;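 active = activation, meaning protection from cell death, of at least 50% relative to plate controls; inactive = activation below 50%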;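 note: necroptosis triggered by 40 ng/mL TNF-alpha added together with compound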
# HSV augment: increases HSV replication in cells. HSV replication augmentation in cells, fold increase. maximum fold increase. 0.005% of 220,000 active; in the data active = maximum fold increase above about 1.5; tested in PC3 cells
# Wee1 degr inh: inhibitors of human Wee1 degradation; reporter increase, % at 5 µM; 1.2% of 220,000 active; AID 1321; HeLa Luc-Wee1K328M stability, luciferase luminescence; 100% = proteasome inhibitor MG132 effect; P30291;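 active = activation above the mean of all tested compounds plus 3 SD, set per screening run, cut at about 8.8% in these data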;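 note: cells exposed to compound for 20 h before luminescence read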
# Target sequence (P30291 whole entry K328M): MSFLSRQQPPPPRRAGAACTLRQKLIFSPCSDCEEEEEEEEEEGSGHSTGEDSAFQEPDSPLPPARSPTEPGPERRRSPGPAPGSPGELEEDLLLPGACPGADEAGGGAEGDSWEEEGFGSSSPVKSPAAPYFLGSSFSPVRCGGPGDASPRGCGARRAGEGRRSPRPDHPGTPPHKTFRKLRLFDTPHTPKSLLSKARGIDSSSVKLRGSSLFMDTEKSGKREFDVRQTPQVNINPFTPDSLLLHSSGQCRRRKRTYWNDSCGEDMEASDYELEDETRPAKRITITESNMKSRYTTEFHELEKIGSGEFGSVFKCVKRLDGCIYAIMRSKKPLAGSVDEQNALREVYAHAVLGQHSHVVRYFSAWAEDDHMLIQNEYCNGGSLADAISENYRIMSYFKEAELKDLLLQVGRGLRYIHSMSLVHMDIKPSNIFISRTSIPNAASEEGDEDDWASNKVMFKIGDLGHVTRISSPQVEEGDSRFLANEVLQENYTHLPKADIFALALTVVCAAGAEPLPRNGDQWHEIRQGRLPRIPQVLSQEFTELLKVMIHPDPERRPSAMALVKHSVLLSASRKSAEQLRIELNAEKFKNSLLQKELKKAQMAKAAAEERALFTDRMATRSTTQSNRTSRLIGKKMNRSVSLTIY
# L929 necroptosis: L929 zVAD cell death inhibition. L929 zVAD necroptosis rescue, ATP luminescence, 24 h; with zVAD 60 µM. viability rescue, % at 10 µM. 0.38% of 220,000 active. AID 1377;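 active = activation, scaled between plate controls, above about 75%, limit read from the data; inactive = activation under that limit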
# V-ATPase pH: yeast V-ATPase proton transport regulation by pHLuorin; AID 504577; S. cerevisiae, pHLuorin cytosolic pH fluorescence; 0.37% of 350,000 active; response, % at 10 µM; in the data active = response mostly above about 7.3%, no sharp cut-off; inactive = mostly below about 5.4%; note: actives read high
# zVAD death conf: confirmed blocker of zVAD induced death in L929 cells. shares compounds with L929 necroptosis. L929 zVAD-induced necroptosis rescue, ATP luminescence, 24 h. activation (protection from necroptosis), % at 10 µM. 16% of 760 active;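 active = mean protection from necroptosis of at least 50% over duplicate tests; inactive = mean protection below 50%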
# Numbers stand for hits; . = inactive; / = not tested or not shown. Most compounds without a hit are left out; they make up all but 1.4% or so of the library.
SMILES,TNF death inh,HSV augment,Wee1 degr inh,L929 necroptosis,V-ATPase pH,zVAD death conf
COc1ccc(NC(=O)CN(C)C2CCS(=O)(=O)C2)cc1 (stereo not drawn),/,/,/,/,.,/
Nc1[nH]c(N=NC(=O)c2ccc(Cl)cc2)c2ccccc12,.,.,.,.,.,/
COc1ccc(Cl)cc1NC(=O)CN1CCc2ccccc2C1,/,/,/,/,.,/
Cc1ccnc(NC(=O)Nc2ccc(Br)cc2Cl)c1,.,.,9.5,83,.,.
O=c1cc(-c2ccc(O)c(O)c2)oc2cc(O)cc(O)c12,.,.,/,85,.,.
Cc1oc(S(=O)(=O)N(C)C)cc1C(=O)Nc1ccc(F)cc1,.,.,.,.,.,/
OCCC1CN(Cc2cccc3nonc23)CCN1Cc1ccsc1 (stereo not drawn),.,.,.,.,.,/
Cc1cc(C)cc(COn2ccnc2)c1,.,.,.,.,.,/
Cc1ccc(NC(=O)Nc2cnccn2)cc1Cl,.,.,.,80,.,.
O=C(CSc1n[nH]c(=O)n1Cc1ccccc1)Nc1ccc(N2CCOCC2)cc1,/,/,/,/,.,/
Cc1ccc(NCC(=O)Nc2cccc(F)c2)cc1S(=O)(=O)N1CCCCCC1,/,/,/,/,.,/
COc1cc(/C=N/Nc2ncnc3sc4c(c23)CCC4)ccc1O,.,.,.,82,.,.
CC(=O)Nc1ccc(C(=O)OCC(=O)NC(=O)NC2CCCCC2)cc1,.,.,.,80,.,.
COc1ccc(CC(=O)Nc2nnc(C(C)C)s2)cc1,.,.,.,82,.,.
O=C(Cn1nnc(-c2ccc(Cl)cc2)n1)NCC1CCCCC1,.,.,.,88,.,.
COc1ccc(NC(=O)Nc2ccc(Cc3ccncc3)cc2)cc1OC,.,.,.,82,.,.
COc1ccc(NC(=O)Nc2nnc(C(C)C)s2)cc1,.,.,.,95,.,.
CC(C)c1ccc(NC(=O)c2sccc2-n2cccc2)cc1,.,.,.,84,.,.
C/C(Cc1ccccc1)=N\NC(=O)CNC(=O)Cc1ccc(Cl)cc1,.,.,.,.,.,/
CN(C)CCN1C(=O)C2C(C(=O)Nc3cc(Cl)cc(Cl)c3)C3C=CC2(O3)C1C(=O)NC1CCCCC1 (stereo not drawn),/,/,/,/,.,/
Cc1cc(C(C)(C)C)cc(S(=O)(=O)Nc2ccc(O)c(C(=O)O)c2)c1C,.,.,.,.,.,/
O=C(Nc1ccc(N2C(=O)C3CCCCC3C2=O)cc1Cl)c1cccs1 (stereo not drawn),.,.,.,.,.,/
Cc1ccc(NC(=O)CSc2ccc(-c3cccnc3)nn2)cc1Cl,.,/,.,82,.,.
CN(CC(=O)NC1CCCCCC1)S(=O)(=O)c1ccc(F)cc1,/,/,/,/,.,/
CSCCC(NC(=O)COc1ccccc1)C(=O)OCC(=O)c1ccccc1 (stereo not drawn),/,/,/,/,.,/
SMILES,TNF death inh,HSV augment,Wee1 degr inh,L929 necroptosis,V-ATPase pH,zVAD death conf
CCC(C)(C)NC(=O)C(c1cccc(OC)c1OC)N(C(=O)CCC(=O)Nc1cc(C)on1)C(C)C (stereo not drawn),/,/,/,/,.,/
Cc1ccc2c(CC(=O)NNC(=O)c3ccncc3)coc2c1,/,/,/,/,.,/
N#C/C(=C(/O)COC(=O)CCc1ccc(S(=O)(=O)N2CCOCC2)cc1)c1nc2ccccc2[nH]1,.,.,.,78,.,.
O=C(Cn1nnc(-c2ccc(Cl)cc2)n1)NC1CC2CCC1C2 (stereo not drawn),.,.,.,83,.,.
O=C(CCl)Nc1ccccc1C(=O)Nc1ccc2c(c1)OCO2,.,.,.,.,.,/
COC(=O)c1ccc(-c2ccc(/C=N/N3C(=O)C4C5C=CC(CC5)C4C3=O)o2)cc1 (stereo not drawn),.,.,.,83,.,.
Clc1ccc(COn2ccnc2)cc1Cl,88,.,.,88,.,92
CCCCNC(=O)C1CCCN(S(=O)(=O)c2c(C)noc2/C=C/c2cccs2)C1 (stereo not drawn),.,.,.,.,.,/
Cc1cccc(C)c1NC(=O)CN(C)C(=O)CC1CC2CCC1C2 (stereo not drawn),/,/,/,/,.,/
O=C(CNS(=O)(=O)c1ccccc1)N1CCc2ccccc2C1,/,/,/,/,.,/
O=C(Nc1cnccn1)Nc1ccc(Cl)cc1Cl,.,.,.,80,.,.
CCCS(=O)(=O)c1ccc(COC(=O)c2ccc(NC(C)=O)cc2)cc1,.,.,.,79,.,.
COC(=O)c1ccn(Cc2ccccc2Cl)n1,100,.,.,90,.,81
COc1ccc(CNC(=O)COC(=O)CCOc2ccccc2)cc1,.,.,.,.,.,/
Cn1c(=O)n(C)c2cc(NC(=O)CCl)ccc21,.,.,.,83,.,.
c1ccc(-c2csc3ncnc(NCc4ccccn4)c23)cc1,.,.,.,78,22,.
CCOc1cccc(-c2c(C(=O)N/N=C(\C)c3cccs3)nnn2-c2nonc2N)c1,/,/,/,/,.,/
CN1C2CCC1CC(NC(=O)c1cc(Cl)cc3[nH]cnc13)C2 (stereo not drawn),/,/,/,/,.,/
Cc1ccc(-c2noc(Cn3nc(C(=O)O)c4ccccc4c3=O)n2)cc1,/,/,/,/,.,/
Cc1cc(Cl)c2oc(C(=O)N(C)CCc3cnn(C)c3)c(C)c2c1,/,/,/,/,.,/
CCOC(=O)C1C(C(=O)OC)=C(c2ccc(OC)cc2)c2ccccc2N1S(=O)(=O)C(F)(F)F (stereo not drawn),/,/,/,/,.,/
ClC1=C(Cl)C(Cl)=C(Cl)C1=C/C=C/c1ccccc1,.,.,.,112,.,.
Cc1ccc(NC(=S)Nc2ccccn2)c(C)c1,.,.,.,.,.,/
CCCCNC(=S)Nc1ccc2nc3n(c(=O)c2c1)CCCCC3,.,.,.,.,.,/
O=C(COc1ccc([N+](=O)[O-])cc1)Nc1ccc(C(=O)NCc2cccnc2)cc1,.,.,.,.,.,/
SMILES,TNF death inh,HSV augment,Wee1 degr inh,L929 necroptosis,V-ATPase pH,zVAD death conf
CCNC(=O)c1c(O)c2ccccc2[nH]c1=O,55,.,.,76,.,.
N#Cc1c(N)n[nH]c1-c1cc2c([nH]1)CCCC2,.,.,.,88,.,.
C/C(CC(=O)Nc1cc(Cl)ccc1C)=N\NC(=O)C(=O)N1CCCC1,/,/,/,/,.,/
COc1ccc(S(=O)(=O)c2cnc3ccccc3n2)cc1,.,/,.,76,.,.
COc1ccccc1NC(=O)Nc1ccc(Cc2ccncc2)cc1,.,.,.,78,.,.
CCCCNC(=O)Nc1nc2ccc(CC)cc2s1,.,/,.,78,.,.
O=C(COc1ccc(Cl)cc1Cl)OCn1nnc2ccccc2c1=O,.,.,.,.,.,/
Cc1cc(NO)c(C(C)C)cc1N=O,.,.,.,78,.,.
O=C(NC12CC3CC(CC(C3)C1)C2)c1ccc(-c2ccc(Br)cc2)o1,.,.,.,80,.,.
CCOP(=O)(OCC)C(Nc1cccc([N+](=O)[O-])c1)c1ccccc1 (stereo not drawn),.,.,.,.,.,/
CC1(C(=O)OCC(=O)Nc2ccc3ccccc3c2)CC1(Cl)Cl (stereo not drawn),.,.,.,78,.,.
O=C(NCc1cccnc1)c1cc(S(=O)(=O)N2CCCC2)c(Cl)cc1Cl,/,/,/,/,.,/
Cn1ncc(C(N)=O)c1NC(=S)NC(=O)c1ccc(Br)o1,.,.,.,.,.,/
CC(C)(C)NC(=O)Cn1nnc(-c2ccc(Cl)cc2)n1,.,.,.,84,.,.
